Test results taken from PubChem BioAssay (NCATS).
Records with an inconclusive call do not appear. Active and inactive are the calls of the source. Unless noted, calls follow the shape of the full dose curve.

What was measured:
[1] = qHTS for Inhibitors of the Functional Ribonucleoprotein Complex (vRNP) of Lassa (LASV) Arenavirus: LASV Primary Screen - GLuc reporter signal (AID 1347082; calls by dose curve; tested in HEK293 reporter line; also: nearly all actives have a fitted effect of over 60% in size; as to activity change, negative = inhibition: series mostly up to about 57 µM)
[2] = qHTS for Inhibitors of the Functional Ribonucleoprotein Complex (vRNP) of Lassa (LASV) Arenavirus: Viability assay - alamar blue signal for LASV Primary Screen (AID 1347083; calls by dose curve; tested in HEK293 reporter line; also: nearly all actives have a fitted effect of over 80% in size; as to activity change, negative = reduced viability: series mostly up to about 57 µM)
[3] = qHTS for Inhibitors of the Functional Ribonucleoprotein Complex (vRNP) of Lymphocytic Choriomeningitis Arenaviruses (LCMV): Viability assay - alamar blue signal for LCMV Primary Screen (AID 1347085; calls by dose curve; tested in HEK293 reporter line; also: nearly all actives have a fitted effect of over 80% in size; as to activity change, negative = lower viability: series mostly up to about 57 µM)
[4] = biological target: Nucleoprotein (Lymphocytic choriomeningitis virus (strain Armstrong)) (UniProt P09992); assay: qHTS for Inhibitors of the Functional Ribonucleoprotein Complex (vRNP) of Lymphocytic Choriomeningitis Arenaviruses (LCMV): LCMV Primary Screen - GLuc reporter signal (AID 1347086); also: nearly all actives have a fitted effect of over 70% in size; as to activity change, negative = inhibition: series mostly up to about 57 µM
% is scaled to controls: 0 for no effect and ±100 for the full control effect; potency is read from the fitted curve at half-maximal effect.

Chain of Nucleoprotein (Lymphocytic choriomeningitis virus (strain Armstrong)) (P09992 whole entry, looked up): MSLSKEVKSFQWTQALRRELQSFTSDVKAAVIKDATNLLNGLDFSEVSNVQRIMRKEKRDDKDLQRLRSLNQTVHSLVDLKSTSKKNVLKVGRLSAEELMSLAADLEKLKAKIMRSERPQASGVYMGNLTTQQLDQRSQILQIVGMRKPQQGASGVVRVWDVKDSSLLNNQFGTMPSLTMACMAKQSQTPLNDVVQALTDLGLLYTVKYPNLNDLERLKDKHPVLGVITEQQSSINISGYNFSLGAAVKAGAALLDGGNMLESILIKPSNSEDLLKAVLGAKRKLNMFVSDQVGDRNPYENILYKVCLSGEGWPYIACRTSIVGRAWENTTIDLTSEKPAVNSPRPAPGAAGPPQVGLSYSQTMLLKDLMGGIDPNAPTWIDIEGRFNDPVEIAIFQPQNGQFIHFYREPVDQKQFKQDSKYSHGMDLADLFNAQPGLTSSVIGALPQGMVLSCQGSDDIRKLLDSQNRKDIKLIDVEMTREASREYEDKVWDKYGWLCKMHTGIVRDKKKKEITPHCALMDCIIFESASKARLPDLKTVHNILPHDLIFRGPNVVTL

CO[C@H]1[C@@H](OC)CC(OC2OC(CO)C(O)C(O)C2O)/C(=C\C#N)[C@@H]1O (some centres not stated)
inactive: Potency [1] | Potency [2] | Potency [3] | Potency [4]

COc1c2c(nc3occc13)C(CC=C(C)C)(OC)C(OC(C)=O)CC2 (configuration not stated)
inactive: Potency [1] | Potency [2] | Potency [3] | Potency [4]

COc1ccc2cc1Oc1ccc(cc1)CC1c3cc(c(OC)cc3CCN1C)Oc1c(OC)c(OC)c(OC)c3c1C(C2)N(C)CC3 (configuration not stated)
inactive: Potency [1] | Potency [2] | Potency [3] | Potency [4]

COC(/C=C(\C)CCC=C(C)C)OC
inactive: Potency [1] | Potency [2] | Potency [3] | Potency [4]

CCCCCCCCCCCC(=O)c1c(O)cccc1O
inactive: Potency [1] | Potency [2] | Potency [3] | Potency [4]

O=CN1CCCCC1
inactive: Potency [1] | Potency [2] | Potency [3] | Potency [4]

COc1ccc([C@@H]2CC(=O)c3c(O)cc(O[C@@H]4OC(CO[C@@H]5OC(C)[C@H](O)[C@@H](O)[C@H]5O)[C@@H](O)[C@H](O)[C@H]4O)cc3O2)cc1O (some centres not stated)
inactive: Potency [1] | Potency [2] | Potency [3] | Potency [4]

CC1(C)CCC[C@]2(C)[C@H]3Cc4cc(O)ccc4O[C@]3(C)CC[C@@H]12
inactive: Potency [1] | Potency [2] | Potency [3] | Potency [4]

CCC(=O)NC[C@H](Cc1ccc(OCCc2nc(-c3ccccc3)oc2C)cc1)NC(C)=CC(=O)c1ccc(C(F)(F)F)cc1
inactive: Potency [1] | Potency [2] | Potency [3] | Potency [4]

CC(=O)C1CCC2C3CCC4=CC(=O)C=CC4(C)C3CCC12C (configuration not stated)
inactive: Potency [1] | Potency [2] | Potency [3] | Potency [4]

NCCCCCN
inactive: Potency [1] | Potency [2] | Potency [3] | Potency [4]

CC1=C(/C=C/C(C)=C/C=C/C(C)=C/C=C/C=C(C)/C=C/C=C(\C)C=O)C(C)(C)CCC1
inactive: Potency [1] | Potency [2] | Potency [3] | Potency [4]

CN[C@H]1[C@@H](O[C@@H]2[C@H](O[C@@H]3[C@@H](O)[C@@H](O)[C@@H](N=C(N)N)[C@@H](O)[C@@H]3N=C(N)N)O[C@H](C)[C@@]2(O)C=O)O[C@@H](CO)[C@@H](O)[C@H]1O
inactive: Potency [1] | Potency [2] | Potency [3] | Potency [4]

Cc1cnccn1
inactive: Potency [1] | Potency [2] | Potency [3] | Potency [4]

CC1=CC2OC3CC4OC(=O)C=CC=CC(=O)OCCC(C)C(O)C(=O)OCC2(CC1)C4(C)C31CO1 (configuration not stated)
inactive: Potency [1] | Potency [2] | Potency [3] | Potency [4]

CCCCCCCCCCOS(=O)(=O)O
inactive: Potency [1] | Potency [2] | Potency [3] | Potency [4]

O=c1c(O[C@@H]2OC([C@H](O)CO)[C@H](O)[C@H]2O)c(-c2ccc(O)c(O)c2)oc2cc(O)cc(O)c12 (some centres not stated)
inactive: Potency [1] | Potency [2] | Potency [3] | Potency [4]

C/C1=C\[C@@H](O)C(C(C)C)C(OC(=O)c2ccc(O)cc2)C/C(C)=C/CC1 (some centres not stated)
inactive: Potency [1] | Potency [2] | Potency [3] | Potency [4]

CC1(C)CC[C@]2(C(=O)O)[C@H](O)C[C@]3(C)C(=CCC4[C@@]5(C)C[C@H](O)[C@H](O)[C@@](C)(CO)C5CC[C@]43C)[C@@H]2C1 (some centres not stated)
inactive: Potency [1] | Potency [2] | Potency [3] | Potency [4]

CC1(C)C2CC[C@]3(C)C(CC=C4[C@@H]5C[C@@](C)(CO)[C@@H](O)C[C@]56C[C@@H](OC6=O)[C@]43C)[C@@]2(C)CC[C@@H]1O (some centres not stated)
inactive: Potency [1] | Potency [2] | Potency [3] | Potency [4]

C[C@@H]1O[C@@H](O[C@H]2CC[C@@H](O[C@H]3[C@H](O)C[C@H](c4ccc5c(c4O)C(=O)C4=C(C5=O)[C@@]5(O)C(=O)C[C@](C)(O[C@H]6CC[C@H](O[C@H]7C=CC(=O)[C@H](C)O7)[C@H](C)O6)C[C@@]5(O)C=C4)O[C@@H]3C)O[C@H]2C)C=CC1=O
inactive: Potency [1] | Potency [2] | Potency [3] | Potency [4]

CCC(C)(C)O
inactive: Potency [1] | Potency [2] | Potency [3] | Potency [4]

CC(C)c1cccc(O)c1
inactive: Potency [1] | Potency [2] | Potency [3] | Potency [4]

CCc1nccc2c1[nH]c1ccccc12
inactive: Potency [1] | Potency [2] | Potency [3] | Potency [4]

CN1C2CCC1CC(OC(=O)c1cccc(O)c1)C2 (configuration not stated)
inactive: Potency [1] | Potency [2] | Potency [3] | Potency [4]

O=C1CCCC2[C@@H]3CCC[N@+]4([O-])CCC[C@H](CN12)C34 (some centres not stated)
inactive: Potency [1] | Potency [2] | Potency [3] | Potency [4]

Cc1ccc2oc3ccccc3c(=O)c2c1
inactive: Potency [1] | Potency [2] | Potency [3] | Potency [4]

COc1ccc2[nH]cc(CCO)c2c1
inactive: Potency [1] | Potency [2] | Potency [3] | Potency [4]

O=c1cc(-c2ccc(O)cc2)oc2cc(OC3OC(CO)C(O)C(O)C3O)c(C3OC(CO)C(O)C(O)C3O)c(O)c12 (configuration not stated)
inactive: Potency [1] | Potency [2] | Potency [3] | Potency [4]

CNC(=O)[C@H]1O[C@@H](n2cnc3c(NCc4cccc(I)c4)ncnc32)[C@H](O)[C@@H]1O
inactive: Potency [1] | Potency [2] | Potency [3] | Potency [4]

OC[C@H]1O[C@@H](O[C@@H]2OC=C[C@H]3[C@H](O)[C@@H]4O[C@]4(CO)[C@@H]23)[C@H](O)[C@@H](O)[C@@H]1O
inactive: Potency [1] | Potency [2] | Potency [3] | Potency [4]

COc1ccc(C(=O)OC2C[C@H]3CC[C@@H](C2)N3O)cc1OC (some centres not stated)
inactive: Potency [1] | Potency [2] | Potency [3] | Potency [4]

CC(C)=CCCC(C)C=O (configuration not stated)
inactive: Potency [1] | Potency [2] | Potency [3] | Potency [4]

NC(=O)c1ncn([C@@H]2O[C@H](CO)[C@@H](O)[C@@H]2O)c1O
inactive: Potency [1] | Potency [2] | Potency [3] | Potency [4]

COC(=O)C=CC(=O)OC
active: Potency [1] 6110 nM | Potency [2] 4850 nM | Potency [3] 3060 nM | Potency [4] 4850 nM

CC1(C)CC(=O)c2cc(O)ccc2O1
inactive: Potency [1] | Potency [2] | Potency [3] | Potency [4]

CC(=O)Nc1nc(C)c(-c2ccc(Cl)c(S(=O)(=O)NCCO)c2)s1
active: Potency [1] 2430 nM | Potency [2] 1370 nM | Potency [3] 685 nM | Potency [4] 544 nM

CC(C)C1C(=O)O[C@@H]2CCN3CC=C(COC(=O)[C@](C)(O)[C@]1(C)O)[C@H]23 (some centres not stated)
inactive: Potency [1] | Potency [2] | Potency [3] | Potency [4]

CCCCCCCCOS(=O)(=O)O
inactive: Potency [1] | Potency [2] | Potency [3] | Potency [4]

NC1=NCCCC1
inactive: Potency [1] | Potency [2] | Potency [3] | Potency [4]

CCCC(C)C(O)CC (configuration not stated)
inactive: Potency [1] | Potency [2] | Potency [3] | Potency [4]

C[C@@]12CC[C@H]3OC(=O)C=C3C1CC[C@@]13CC(CCC12)[C@](CO)(O[C@H]1O[C@H](CO)[C@@H](O)[C@H](O)[C@H]1O)C3 (some centres not stated)
inactive: Potency [1] | Potency [2] | Potency [3] | Potency [4]

C=C1CCC(OC(C)=O)C2(C)CCC3C(C)C(=O)OC3C12O (configuration not stated)
inactive: Potency [1] | Potency [2] | Potency [3] | Potency [4]

COC(=O)/C=C\C(=O)O
inactive: Potency [1] | Potency [2] | Potency [3] | Potency [4]

CNc1ncnc2c1ncn2[C@@H]1O[C@H](CO)C(O)[C@H]1O (some centres not stated)
inactive: Potency [1] | Potency [2] | Potency [3] | Potency [4]

OCc1ccccc1O[C@@H]1O[C@H](CO)[C@H](O)[C@H](O)[C@H]1O
inactive: Potency [1] | Potency [2] | Potency [3] | Potency [4]

CCCCC/C=C\C/C=C\C=C\[C@@H](O)C/C=C\CCCC(=O)O
inactive: activity change, negative = inhibition [1] -0.303% [at 0.757 µM] | activity change, negative = reduced viability [2] 9.41% [at 0.757 µM] | activity change, negative = lower viability [3] 16.7% [at 0.757 µM] | activity change, negative = inhibition [4] 14.7% [at 0.757 µM]

C[C@]12CC[C@@H](O)CC1=CC(=O)C1C2CC[C@]2(C)C(=O)[C@H](O)CC12 (some centres not stated)
inactive: Potency [1] | Potency [2] | Potency [3] | Potency [4]

Clc1cccc(-c2nnnn2Cc2cccnc2)c1Cl
inactive: Potency [1] | Potency [2] | Potency [3] | Potency [4]

C=C(C)C(O)COc1c2occc2c(OC)c2ccc(=O)oc12 (configuration not stated)
inactive: Potency [1] | Potency [2] | Potency [3] | Potency [4]

CN1CC(=O)N2C(Cc3c([nH]c4ccccc34)[C@H]2c2ccc3c(c2)OCO3)C1=O (some centres not stated)
inactive: Potency [1] | Potency [2] | Potency [3] | Potency [4]

CCCCCCCCCCCCCCCC(=O)OC(CO)CO
inactive: Potency [1] | Potency [2] | Potency [3] | Potency [4]

C/C=C1/C[C@@H](C)[C@@](C)(O)C(=O)OCC2=CCN3CC[C@@H](OC1=O)[C@@H]23
inactive: Potency [1] | Potency [2] | Potency [3] | Potency [4]

Cc1c(-c2cccc3c(CCCOc4cccc5ccccc45)c(C(=O)O)n(Cc4cccnc4)c23)c(COc2ccc(N3CCN([S+](=O)([O-])N(C)C)CC3)cc2)nn1C
inactive: Potency [1] | Potency [2] | Potency [3] | Potency [4]

CC1=CCC[C@@H]2[C@@](C)(CC/C(C)=C/C(=O)O)[C@H](C)CC[C@@]12C
inactive: Potency [1] | Potency [2] | Potency [3] | Potency [4]

NC1(C(=O)N[C@@H](CCO)c2ccc(Cl)cc2)CCN(c2ncnc3[nH]ccc23)CC1
active: Potency [1] 968 nM | Potency [2] 385 nM | Potency [3] 611 nM | Potency [4] 1720 nM

CC(C)(O)Cn1c(NC(=O)c2ccc(-c3cn[nH]c3)s2)nc2cc(CN3CCOCC3)ccc21
active: Potency [1] 3430 nM | Potency [2] 3430 nM | Potency [3] 4320 nM | Potency [4] 10900 nM

CCN1C[C@@]2(COC)CCC(OC)[C@]34C5C[C@]6(O)[C@@H](OC)C[C@](OC(C)=O)(C([C@H](OC)C23)[C@H]14)C5[C@H]6OC(=O)c1ccc(OC)cc1 (some centres not stated)
inactive: Potency [1] | Potency [2] | Potency [3] | Potency [4]
